The values that follow come from PubChem BioAssay.

Several values for one entry are separate records, joined by “and”; a condition that tells them apart may be missing. Equal entries are not always repeated. Unmarked numbers belong to inactive results.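 The calls were made as follows: active = GFP response above 150% of the DMSO level; inconclusive = fewer than 70 events counted for a yeast strain; inactive = the rest.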

A short description of this assay: AGP1-GFP expression modulators, hit retest, confirmation, cell-based, flow cytometry, S. cerevisiae, cherry picks (AID 2273).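 Also: median GFP channel fluorescence over the whole cell population gate.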 Conditions: S. cerevisiae AGP1-GFP strain, 3 h, at 10 µM. (In general: A flow cytometer gives signals particle by particle.)

For the compound `CC(=O)O[C@]1(C(C)=O)CC[C@H]2[C@@H]3C[C@H](C)C4=CC(=O)CC[C@]4(C)[C@H]3CC[C@@]21C`, the GFP response, % of DMSO is 97.1%.

For the compound `CC(=O)[C@H]1CC[C@H]2[C@@H]3CCC4=CC(=O)CC[C@]4(C)[C@H]3[C@H](O)C[C@]12C`, the GFP response, % of DMSO was 100%.

In the case of `N#C/C(C(N)=O)=c1/ccc2c(c1)N1C3=C(CCCC3)CC3CCCCC31N=2` (stereo not given), the GFP response, % of DMSO was 100%.

`Nc1[nH]c(=O)ncc1F`: the GFP response, % of DMSO is 78.5%.

Regarding `C[C@]12CCC(=O)C=C1CC[C@@H]1[C@@H]2[C@@H](O)C[C@@]2(C)[C@H]1CC[C@]2(O)C(=O)COC(=O)CCC(=O)O`, the GFP response, % of DMSO is 98.9% and 99.3%.

Take `CC(=O)[C@@]1(O)CC[C@H]2[C@@H]3C[C@H](C)C4=CC(=O)CC[C@]4(C)[C@H]3CC[C@@]21C`: the GFP response, % of DMSO is 93.3%.

For `C[C@]12CC[C@H]3[C@@H](CCC4=CC(=O)CC[C@@]43C)[C@@H]1CC[C@@H]2C(=O)CO`, the GFP response, % of DMSO is 92.6%.

As to `C[C@]12CCC(=O)C=C1[C@H](O)C[C@@H]1[C@@H]2[C@@H](O)C[C@@]2(C)[C@H]1CC[C@]2(O)C(=O)CO`, the GFP response, % of DMSO was 98.9%.

Consider `CC(=O)Nc1ccccc1O`, for which the GFP response, % of DMSO was 98.7%.

Consider `O=c1[nH]cc(F)c(=O)[nH]1`, for which the GFP response, % of DMSO is 90%.

Take `CC(=O)OCC(=O)[C@H]1CC[C@H]2[C@@H]3CCC4=CC(=O)CC[C@]4(C)[C@H]3CC[C@]12C`: the GFP response, % of DMSO was 95.2%.

As for `C[C@]12CCC(=O)C=C1CC[C@@H]1[C@@H]2[C@@H](O)C[C@@]2(C)[C@H]1CC[C@]2(O)C(=O)CO`, the GFP response, % of DMSO was 99.2%.

Regarding `O=C(NCCN1CCN(c2ccccc2)CC1)c1cccc(Br)c1`, the GFP response, % of DMSO was 100%.

On to `CN(C)CCCN1c2ccccc2Sc2ccc(Cl)cc21`, for which the GFP response, % of DMSO is 94.3%.

Take `c1ccc2c(c1)CCOC2CNCCCN1CCCCC1` (stereo not given): the GFP response, % of DMSO is 98.5%.

Turning to `NS(=O)(=O)c1cc2c(cc1C(F)(F)F)NC(Cc1ccccc1)NS2(=O)=O` (stereo not given), the GFP response, % of DMSO was 101%.

On to `C#C[C@]1(O)CC[C@H]2[C@@H]3CCC4=CC(=O)CC[C@@H]4[C@H]3CC[C@@]21CC`, for which the GFP response, % of DMSO is 95.7%.

For `CCCCN(CCCC)CCCOC(=O)c1ccc(N)cc1`, the GFP response, % of DMSO is 94.5%.

Turning to `CCOc1cc(C=O)ccc1OCCSc1ccc(C)cc1`, the GFP response, % of DMSO is 94.9%.

Regarding `CCCCCCCC(=O)OCC(=O)[C@@]1(O)CC[C@H]2[C@@H]3CCC4=CC(=O)CC[C@]4(C)[C@H]3[C@@H](O)C[C@@]21C`, the GFP response, % of DMSO was 101%.
